From PubChem
This is a sample that favours compounds with a hit; in the whole collection about 3.4% have one here.
MITF inh – human MITF inhibition, primary screen | O75030 | AlphaScreen MITF homodimerization, bead proximity signal | inhibition, % at 2.6 µM | actives 0.91% (n = 650,000) | AID 1259374; in the data active = inhibition above about 50%;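 also: 0% = vehicle wells with protein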
Target sequence (O75030 whole entry, looked up): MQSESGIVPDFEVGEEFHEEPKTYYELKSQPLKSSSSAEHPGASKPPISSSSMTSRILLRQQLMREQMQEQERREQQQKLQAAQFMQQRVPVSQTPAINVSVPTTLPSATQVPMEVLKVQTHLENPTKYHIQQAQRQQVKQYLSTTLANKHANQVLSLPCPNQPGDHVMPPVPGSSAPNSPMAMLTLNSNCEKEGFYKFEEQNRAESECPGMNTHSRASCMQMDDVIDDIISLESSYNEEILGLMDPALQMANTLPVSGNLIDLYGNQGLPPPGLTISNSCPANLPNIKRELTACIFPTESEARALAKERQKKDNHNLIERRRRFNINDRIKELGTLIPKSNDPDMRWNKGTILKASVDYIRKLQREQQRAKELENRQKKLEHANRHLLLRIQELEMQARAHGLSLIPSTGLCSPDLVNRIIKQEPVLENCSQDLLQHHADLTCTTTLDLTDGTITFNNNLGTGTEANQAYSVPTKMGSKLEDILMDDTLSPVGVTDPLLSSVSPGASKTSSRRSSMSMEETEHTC
FBW7 activator – activators of human E3 ligase FBW7 | Q969H0 | AlphaScreen FBW7–phospho-cyclin E peptide binding, activator screen | normalized activity (activation), % at 26.1 µM | actives 0.13% (n = 650,000); in the data active = normalized activity above about 1.9%;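 also: purified mutant Fbw7 with reduced substrate affinity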
GPR151 activ – activators of human GPR151; actives 1% (n = 650,000); PathHunter beta-arrestin GPR151 cells, luminescence; activation, % at 11.2 µM; Q8TDV0; in the data active = activation above about 4.9%;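 also: 0% = median of compound wells and 100% = cells with positive control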
TEAD-YAP inh – TEAD-YAP interaction inhibition; inhibition, % at 9.12 µM; HEK-TIYL cells, TEAD-Gal4/YAP UAS-luciferase luminescence; actives 1.4% (n = 640,000); in the data active = inhibition above about 32%;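 also: 0% = median of test compound wells and 100% = reference inhibitor wells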
* = called active by the depositor.

What do the screens show for `O=C(O)CNC(=O)CC1S/C(=N/N=C/c2ccccc2O)NC1=O` (stereo not drawn)?
MITF inh: 5; FBW7 activator: 0; GPR151 activ: 4; TEAD-YAP inh: 2

Results for O=C(COc1cc(F)ccc1[N+](=O)[O-])Nc1ccccc1Br ?
MITF inh: -8; FBW7 activator: 0; GPR151 activ: -1; TEAD-YAP inh: -5

What do the screens show for `c1ccc(CCNc2ccc3ncc(-c4ccc(N5CCOCC5)cc4)n3n2)nc1`?
MITF inh: 19; FBW7 activator: 0; GPR151 activ: -1; TEAD-YAP inh: 47*

What do the screens show for `Cc1cc(NC(=O)c2ccc(Br)cc2)c(C)cc1O`?
MITF inh: -9; FBW7 activator: 0; GPR151 activ: 2; TEAD-YAP inh: 24

What do the screens show for `CCn1c(SCC(=O)N2CCN(c3ccccc3)CC2)nnc1-c1ccccc1O`?
MITF inh: 9; FBW7 activator: 0; GPR151 activ: 3; TEAD-YAP inh: 34*

What do the screens show for `O=C1c2ccccc2-c2onc3c(N4CCOCC4)cc(NCCN4CCCC4)c1c23`?
MITF inh: 61*; FBW7 activator: 0; GPR151 activ: -1; TEAD-YAP inh: -42

Results for CC1CCN(S(=O)(=O)c2cc(C(=O)Nc3ccccc3Cl)ccc2F)CC1 ?
MITF inh: -4; FBW7 activator: 0; GPR151 activ: 0; TEAD-YAP inh: -3

How did Cc1ccc(-c2c(C(=O)Nc3ccc(S(N)(=O)=O)cc3)oc(=O)c3ccccc23)cc1 do in these assays?
MITF inh: 0; FBW7 activator: 0; GPR151 activ: 0; TEAD-YAP inh: 6

Results for Cc1ccc(NC(=O)COc2ccccc2)c(N)c1 ?
MITF inh: 11; FBW7 activator: 0; GPR151 activ: 0; TEAD-YAP inh: -45

What do the screens show for `COc1ccc(/C=C2\SC(=S)N(CCC(=O)OCCN3CCOCC3)C2=O)cc1`?
MITF inh: 12; FBW7 activator: 0; GPR151 activ: 0; TEAD-YAP inh: 54*

Results for O=C(NCc1ccco1)C1CC12CCN(Cc1nc(-c3ccccc3)cs1)CC2 (stereo not drawn) ?
MITF inh: 0; FBW7 activator: 0; GPR151 activ: -1; TEAD-YAP inh: 56*

What do the screens show for `O=[N+]([O-])c1ccc(S(=O)(=O)N2CCN(Cc3ccccc3C(F)(F)F)CC2)cc1`?
MITF inh: 26; FBW7 activator: 0; GPR151 activ: 0; TEAD-YAP inh: 6

Results for COc1cc(NC(=O)c2cccc(-n3cc(NC(=O)Nc4ccccc4)cn3)c2)cc(OC)c1OC ?
MITF inh: 1; FBW7 activator: 0; GPR151 activ: 0; TEAD-YAP inh: 37*

What do the screens show for `CCOC(=O)N1CCc2c(sc(NCc3cccc(OC)c3OC)c2C(=O)Nc2ccc(OC)cc2OC)C1`?
MITF inh: 31; FBW7 activator: 0; GPR151 activ: 0; TEAD-YAP inh: 37*

Results for COc1ccc(C(=O)Nc2nc3c(s2)CCCC3)c(OC)c1OC ?
MITF inh: 8; FBW7 activator: 1; GPR151 activ: -2; TEAD-YAP inh: 62*

How did CC(=O)c1cc(CN2CCCC(CNS(=O)(=O)Cc3ccccc3)C2)cs1 (stereo not drawn) do in these assays?
MITF inh: -3; FBW7 activator: 0; GPR151 activ: 1; TEAD-YAP inh: 6

Results for CCN(CC)C(=O)C1CCCN(c2nc(NCCOc3ccccc3)c3ncn(-c4ccsc4)c3n2)C1 (stereo not drawn) ?
MITF inh: 6; FBW7 activator: 0; GPR151 activ: 1; TEAD-YAP inh: 20

What do the screens show for `OCCOc1cccc(CN2CCCC(CO)(Cc3ccccc3)C2)c1` (stereo not drawn)?
MITF inh: -2; FBW7 activator: 0; GPR151 activ: -1; TEAD-YAP inh: 0

What do the screens show for `Brc1cccc(CN2CCC(N3CCCCC3)CC2)c1`?
MITF inh: -10; FBW7 activator: 0; GPR151 activ: 0; TEAD-YAP inh: -5

How did CCOC(=O)c1cc(-c2ccccc2)n(CCCN2CCOCC2)c1C do in these assays?
MITF inh: 10; FBW7 activator: 0; GPR151 activ: -1; TEAD-YAP inh: 14

How did O=[N+]([O-])c1cccc(/C=N/Nc2ccccn2)c1O do in these assays?
MITF inh: 94*; FBW7 activator: 0; GPR151 activ: 4; TEAD-YAP inh: 78*

How did C=CCNC(=O)COc1ccc(S(=O)(=O)NC(C)c2ccccc2)cc1Cl (stereo not drawn) do in these assays?
MITF inh: 0; FBW7 activator: 0; GPR151 activ: 2; TEAD-YAP inh: 0

Results for COc1cc([N+](=O)[O-])ccc1N/C=C/C(=O)c1ccc(C)o1 ?
MITF inh: 1; FBW7 activator: 0; GPR151 activ: 2; TEAD-YAP inh: 35*

What do the screens show for `CC1CC(NC(=O)c2cncc(Br)c2)CC(C)(C)C1` (stereo not drawn)?
MITF inh: -5; FBW7 activator: 0; GPR151 activ: 1; TEAD-YAP inh: 3

Results for COc1ccccc1NC(=O)CN1CCN(CC(=O)Nc2ccccc2OC)CC1 ?
MITF inh: -29; FBW7 activator: 0; GPR151 activ: -2; TEAD-YAP inh: 0

Results for Cc1ccc(-n2c(SCc3cc(=O)n4ccccc4n3)nc3[nH]ncc3c2=O)cc1Cl ?
MITF inh: 8; FBW7 activator: 0; GPR151 activ: 2; TEAD-YAP inh: 33*

How did Clc1cccc(-c2cnnc(NCCc3cccnc3)n2)c1 do in these assays?
MITF inh: -2; FBW7 activator: 0; GPR151 activ: -1; TEAD-YAP inh: -24

How did COc1cccc(NC(=O)c2cnc(N3CCN(c4ccccc4OC)CC3)c3ccccc23)c1 do in these assays?
MITF inh: 5; FBW7 activator: 0; GPR151 activ: 0; TEAD-YAP inh: 20

Results for COc1ccc(-c2csc3ncc(C(=O)N4CC(C)CC(C)C4)c(=O)n23)cc1 (stereo not drawn) ?
MITF inh: 1; FBW7 activator: 0; GPR151 activ: 0; TEAD-YAP inh: 1

What do the screens show for `COc1ccc(/C=C(\C#N)c2ccccn2)c(OC)c1OC`?
MITF inh: 1; FBW7 activator: 0; GPR151 activ: 1; TEAD-YAP inh: -44

How did O=C(CSc1nnc2ccc(-c3ccccc3)nn12)NCc1ccccc1 do in these assays?
MITF inh: 9; FBW7 activator: 0; GPR151 activ: 0; TEAD-YAP inh: 41*

How did c1ccc(CSc2nnc(SCc3ccccn3)s2)nc1 do in these assays?
MITF inh: 2; FBW7 activator: 0; GPR151 activ: 0; TEAD-YAP inh: -62

What do the screens show for `Cc1ccc2c(c1)-c1c(cnn1CC(=O)Nc1ccc3c(C)cc(=O)oc3c1)CO2`?
MITF inh: 13; FBW7 activator: 1; GPR151 activ: -1; TEAD-YAP inh: 49*

Results for CC(CC(=O)Nc1cc([N+](=O)[O-])ccc1F)c1ccccc1 (stereo not drawn) ?
MITF inh: 0; FBW7 activator: 0; GPR151 activ: 0; TEAD-YAP inh: 38*

Results for CC(C)(C)C(C)(O)C#Cc1ccccc1 (stereo not drawn) ?
MITF inh: 0; FBW7 activator: 0; GPR151 activ: -8; TEAD-YAP inh: 83*

How did O=C(NC1CC1)c1ccc(-c2nc(C(=O)Nc3ccc(Oc4ccccc4)cc3)cs2)cc1 do in these assays?
MITF inh: 6; FBW7 activator: 0; GPR151 activ: 1; TEAD-YAP inh: 33*

Results for COc1ccc2nc(Nc3nnc(-c4cccs4)o3)sc2c1 ?
MITF inh: 22; FBW7 activator: 0; GPR151 activ: 0; TEAD-YAP inh: -14

Results for COCCn1c(=S)[nH]c2cc(C(=O)NCc3ccc(F)cc3)ccc2c1=O ?
MITF inh: -4; FBW7 activator: 0; GPR151 activ: -1; TEAD-YAP inh: 1
